Source: PubChem BioAssay (several laboratories)
LANA-H2A inh: blocks KSHV LANA binding to histone H2A/H2B; Q9QR71; inhibition, % (no concentration beside the values); 320,000 tested, 0.6% active; cell-free LANA-H2A/H2B peptide, fluorescence polarization; AID 2629; in the data active = inhibition mostly above about 10%, no sharp cut-off; inactive = mostly below about 6.7%
ZTA DNA inh: counter-screen for EBNA-1 inhibitors: inhibitors of Epstein-Barr virus ZTA; inhibition, % at 11 µM; AID 2234; 320,000 tested, 0.15% active; ZTA-DNA binding, fluorescence polarization; in the data active = inhibition above about 33%
Target sequence (P03206 whole entry, looked up): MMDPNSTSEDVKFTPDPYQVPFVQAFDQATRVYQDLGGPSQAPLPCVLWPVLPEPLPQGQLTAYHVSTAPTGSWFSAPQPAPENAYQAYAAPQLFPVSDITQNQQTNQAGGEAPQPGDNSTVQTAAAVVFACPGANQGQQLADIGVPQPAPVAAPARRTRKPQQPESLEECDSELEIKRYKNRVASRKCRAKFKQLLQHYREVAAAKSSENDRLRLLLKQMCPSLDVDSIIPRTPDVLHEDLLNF
LYPLA1 counter: blocks human lysophospholipase 1, a PME1 counter-screen; O75608; recombinant LYPLA1, FP-Rh probe fluorescence polarization; inhibition, % at 5.9 µM; 320,000 tested, 0.16% active; AID 2174;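 active = inhibition above the mean of all tested compounds plus 3 SD, set per campaign, cut at about 14% in these data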;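 also: inhibitors block serine hydrolase probe labeling of LYPLA1 so polarization falls; 0% = enzyme with DMSO and 100% = wells lacking LYPLA1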
Target sequence (O75608 whole entry, looked up): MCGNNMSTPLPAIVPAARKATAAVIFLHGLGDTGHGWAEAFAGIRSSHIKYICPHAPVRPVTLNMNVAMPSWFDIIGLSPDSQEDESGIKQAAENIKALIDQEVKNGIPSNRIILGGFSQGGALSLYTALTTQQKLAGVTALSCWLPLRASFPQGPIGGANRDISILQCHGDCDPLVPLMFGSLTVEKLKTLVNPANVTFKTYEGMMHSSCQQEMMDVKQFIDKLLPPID
LYPLA2 counter: LYPLA2 (human) inhibition in PME1 counter-screen. recombinant LYPLA2, FP-Rh probe fluorescence polarization. inhibition, % at 5.9 µM. 320,000 tested, 0.38% active;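 active = inhibition above the screen-wide mean plus 3 SD, limit set per campaign, cut at about 26% in these data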;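 also: 0% = LYPLA2 with DMSO and 100% = wells lacking LYPLA2 enzyme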
Target sequence (O95372 whole entry, looked up): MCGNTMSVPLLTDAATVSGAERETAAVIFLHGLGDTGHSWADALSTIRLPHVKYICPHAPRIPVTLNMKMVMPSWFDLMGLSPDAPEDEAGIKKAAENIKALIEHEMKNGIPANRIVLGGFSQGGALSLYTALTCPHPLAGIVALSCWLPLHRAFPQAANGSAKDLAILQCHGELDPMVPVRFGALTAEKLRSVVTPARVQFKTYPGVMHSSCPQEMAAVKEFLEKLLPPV
EBNA-1 inhibitor: blocks EBNA-1 binding to DNA; EBNA-1 DNA binding, fluorescence polarization; 300,000 tested, 0.34% active; AID 1950; inhibition, % at 14.8 µM; in the data active = inhibition above about 28%
LYPLA2 conf: counter-screen for PME1 inhibitors: confirmation of human LYPLA2 inhibitors; shares compounds with LYPLA2 counter; AID 2232; 1,100 tested, 72% active; inhibition, % at 5.9 µM; recombinant LYPLA2, FP-Rh probe fluorescence polarization;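 active = mean inhibition across replicates above the hit cutoff set in the primary screen, cut at about 26% in these data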;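 also: blocked labeling of the enzyme by serine hydrolase FP-Rh probe lowers polarization; 0% = enzyme with DMSO and 100% = wells lacking LYPLA2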
LYPLA2 ABPP: inhibitors of human LYPLA2 | shares compounds with LYPLA2 counter | rhLYPLA2 in mouse brain proteome, gel ABPP FP-Rh | inhibition, % at 20 µM | 150 tested, 30% active;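 active = inhibition of LYPLA2 enzyme probe labeling above about 50%, limit read from the data; inactive = inhibition below that limit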;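 also: loss of FP-Rh probe labeling of the LYPLA2 gel band measured as band density; 0% = DMSO only control band and 100% = blank gel background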
Starred values were filed as active, the others as inactive; nt = not tested or not shown. Hits are enriched below; roughly 1.4% of the tested compounds scored in any of these assays.

SMILES | LANA-H2A inh | ZTA DNA inh | LYPLA1 counter | LYPLA2 counter | EBNA-1 inhibitor | LYPLA2 conf | others
CN=C1SC(CC(=O)Nc2ccc(F)cc2F)C(=O)N1/N=C(\C)c1cccc(OCC(=O)O)c1 (stereo unspecified) | 2.2 | 13.5 | -1.1 | 25.8* | 7.9 | 24.5
Cc1coc2c1C(=O)C(=O)c1c-2ccc2c(C)cccc12 | -6.7 | 9.8 | 9.6 | 39.1* | 1.6 | 8.7
Cc1c(Br)c([N+](=O)[O-])nn1CC(=O)N1CCN(C23CC4CC(CC(C4)C2)C3)CC1 | 0.2 | 1.8 | 6.2 | 27.3* | 10.9 | -0.9
Cc1ccc(S(=O)(=O)Nc2ccccc2C(=O)N2CCCC2)cc1 | -6.4 | 2.8 | -0.8 | -7.7 | -1.8 | nt
CC(C)CC(=O)Nc1ccc(C(=O)Cn2nc(C(=O)O)c3ccccc3c2=O)cc1 | 4.1 | -0.8 | -0.4 | 43.6* | -2.6 | 38.6*
COC(=O)CCCC(=O)N1CCC(CCC(=O)NCc2ccc(F)cc2)CC1 | 1.8 | 6.0 | -1.4 | -5.9 | 2.9 | nt
O=C(CCc1ccccc1F)N1CCN(c2ccc(C(F)(F)F)cn2)CC1 | 4.4 | 5.9 | 0.7 | 24.6 | 1.9 | nt
O=C(COC(=O)COc1ccc(Cl)cc1Br)NC1CCCCCC1 | -3.8 | 0.1 | -0.2 | 0.0 | nt | nt
Cc1cc(C=O)c(C)n1-c1cccc(C(=O)O)c1 | -7.7 | -5.5 | -3.3 | -1.7 | -1.6 | nt
CCc1cccc(C)c1NC(=O)CCCN1C(=O)CN(C)C1=O | 1.1 | 16.6 | -0.1 | 2.2 | nt | nt
CCn1cnc2sc(C(=O)Oc3cccc(C)c3)c(C)c2c1=O | 2.7 | 6.2 | -3.6 | 27.7* | 1.3 | 36.2*
O=c1ccc(-c2ccccc2)nn1Cc1ccc(F)cc1Cl | 0.9 | -1.0 | -3.4 | 35.4* | -2.5 | 33.6*
COc1ccc(CC(O)COS(N)(=O)=O)cc1 (stereo unspecified) | -1.1 | 14.1 | -3.8 | 0.9 | 3.8 | nt
O=C(C1CCN(S(=O)(=O)c2cccnc2)CC1)N1CCN(c2ccc(Cl)cc2)CC1 | 4.8 | 0.9 | 3.3 | 38.0* | 0.3 | 41.8*
C=C1C(O)[C@@H]2O[C@]3(CC[C@H](/C=C/C(C)[C@@H]4CC(C)=CC5(O[C@H](C[C@@](C)(O)CO)CCC5O)O4)O3)CC[C@H]2O[C@@H]1C(O)CC(C)[C@H]1OC2(CCCCO2)CCC1C (stereo partly specified) | 3.5 | nt | nt | nt | nt | nt
CCN1CCN(S(=O)(=O)c2ccc(Cl)c(C(=O)NCCc3ccccc3)c2)CC1 | 3.5 | -6.7 | 2.3 | 8.8 | 6.6 | nt
Cc1ccc(NC(=O)COC(=O)c2c(C)nn(-c3ccccc3)c2C)cc1 | -0.8 | -7.4 | -2.7 | 3.7 | nt | nt
Cc1c(C(=O)Oc2ccc(F)cc2)sc2ncn(Cc3cccc(F)c3)c(=O)c12 | -0.9 | 10.9 | 3.5 | 34.6* | -1.1 | 30.0*
O=C(c1cc(COc2ccc(F)cc2Cl)on1)N1CCC(OCc2cccnc2)CC1 | -2.6 | -4.0 | 1.0 | 32.5* | 1.6 | 32.7*
O=C(NC(C(=O)N/N=C/c1ccncc1)c1n[nH]c(=O)c2ccccc12)c1ccccc1 (stereo unspecified) | -3.6 | 1.6 | -0.8 | 21.5 | -2.5 | nt
COc1cc(C(=O)NCC(=O)NC(C)CCc2ccccc2)cc(OC)c1OC (stereo unspecified) | -0.7 | -1.2 | 3.3 | 27.4* | 1.7 | -1.9
Cc1ccc(NC(=O)Cn2c([N+](=O)[O-])cnc2C)cc1Cl | -4.9 | 4.1 | -2.0 | 57.0* | -4.1 | 51.0* | LYPLA2 ABPP=67.0*
O=C(C1CCC(CNS(=O)(=O)c2cccc3nsnc23)CC1)N1CC=C(c2ccccc2)CC1 (stereo unspecified) | 2.7 | -4.7 | 1.5 | 42.0* | -3.6 | 41.0*
CC1CCCN(C(=O)Cn2nnc(-c3ccccc3F)n2)C1 (stereo unspecified) | 3.9 | -18.1 | 4.0 | 4.0 | -3.5 | nt
O=C(O)CN1C(=O)/C(=C\c2cc(Br)ccc2OCc2ccc(F)cc2)SC1=S | -3.0 | 18.3 | -3.6 | 41.4* | 1.4 | 43.6*
SMILES | LANA-H2A inh | ZTA DNA inh | LYPLA1 counter | LYPLA2 counter | EBNA-1 inhibitor | LYPLA2 conf | others
Cc1cc(C)c(NC(=O)CC(C)(C)C)c(Cl)c1 | 2.2 | 2.2 | 0.1 | 2.5 | -5.3 | nt
Fc1ccccc1N1CCN(CC2CCCCC2)CC1 | 1.2 | 14.0 | -2.2 | -1.0 | 0.7 | nt
CCOC(=O)c1ccccc1-n1c(C)cc(C2N=C(N)Nc3nc4ccccc4n32)c1C (stereo unspecified) | -3.6 | 1.4 | 8.6 | 71.3* | 1.6 | 77.4*
Cc1ccc(C2(C(=O)N3CCC(n4nc(-c5ccccc5)oc4=O)CC3)CC2)cc1 | -0.4 | -9.0 | 0.0 | 5.7 | 8.3 | nt
COCCC(=O)N1CCC(Oc2ccc(C(=O)N3CCCCC3CCO)cc2)CC1 (stereo unspecified) | -0.5 | 1.7 | -0.5 | 2.4 | -2.2 | nt
Cc1cc(OCC(=O)Nc2ccc(CN3CCOCC3)cc2)c2c(C)cc(=O)oc2c1 | 0.5 | 1.7 | 1.7 | 42.8* | -2.0 | 48.0*
O=C(CC1SC(N2CCCCC2)=NC1=O)Nc1ccc(C(=O)NCCc2ccc(F)cc2)cc1 (stereo unspecified) | -7.9 | 10.0 | 1.7 | 48.6* | nt | 38.6*
COc1cccc(OCC(O)CN2CCC(CN3C(=O)c4cccc5cccc(c45)C3=O)CC2)c1 (stereo unspecified) | -5.3 | 7.0 | 9.3 | 38.8* | -22.1 | 50.9* | LYPLA2 ABPP=12.0
Cn1c(=O)[nH]c(=O)c2c1nc1n2CC(O)CN1c1ccccc1 (stereo unspecified) | 0.1 | -7.5 | 2.1 | -3.8 | -17.7 | nt
NC(=O)c1cc([N+](=O)[O-])ccc1Nc1ccccc1 | 0.2 | 1.3 | -1.3 | 39.0* | 3.1 | 31.9*
CN(Cc1nc(-c2ccncc2)no1)S(=O)(=O)c1ccc(Cl)cc1 | -3.2 | 10.3 | 2.1 | 28.3* | -3.1 | 30.4*
O=C(Nc1ccc2oc(-c3ccncc3)nc2c1)c1ccc2c(c1)OCCO2 | -8.0 | 21.0 | 8.9 | 28.0* | 0.9 | 23.9
O=C(O)CSc1cc(NS(=O)(=O)c2ccc(Br)cc2)c2ccccc2c1O | 1.5 | 8.9 | 8.5 | 37.5* | 13.4 | 20.5
CSCCC(NC(=O)c1ccco1)C(=O)Nc1ccc(C)c(S(=O)(=O)N2CCOCC2)c1 (stereo unspecified) | 1.8 | -5.7 | 2.1 | 3.8 | -7.5 | nt
COc1ccc(S(=O)(=O)NCc2ccc(C(=O)N3CCN(Cc4ccccc4)CC3)cc2)cc1 | 0.1 | 4.5 | 3.4 | 68.1* | 0.5 | 59.5* | LYPLA2 ABPP=38.0
CCCC(=O)N(c1ccc(OCC)cc1)S(=O)(=O)c1ccc2c3c(cccc13)C(=O)N2C | -4.8 | -4.0 | 1.9 | 2.7 | 3.5 | nt
O=C1c2cccc3cccc(c23)C(=O)N1CC1CCN(CC(O)COc2ccc3ccccc3c2)CC1 (stereo unspecified) | -1.0 | -1.4 | 2.5 | 47.3* | 10.1 | 38.2*
O=C(NCCCC1CCCC1)C1CCC(=O)N(Cc2ccc(Cl)cc2)C1 (stereo unspecified) | -3.2 | 8.2 | 2.0 | 27.5* | 2.4 | 33.7*
Cc1ccc(S(=O)(=O)Oc2cccc(/C=N/n3cnnc3)c2)cc1 | 0.3 | -11.0 | -1.3 | 2.5 | -11.1 | nt
Cc1ncn(-c2ccccc2)c1-c1ccccc1 | -4.5 | -10.4 | -1.4 | 1.2 | -1.1 | nt
